Bioassay records (PubChem)
A selection: hits, their analogues and other compounds. The true share with any hit is near 3.4%.
Tau fluor cs – counter-screen for tau fibril formation inhibitors; tau K18 P301L Alexa594 fluorescence, heparin fibrillization; Potency, µM (highest dose often 57.7 µM); 280,000 tested, 0.93% active; also: nearly all actives have a fitted effect of over 55% in size
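Human tau K18 P301L (15 uM unlabeled, 0.24 uM Alexa 594-labeled) in 100 mM sodium acetate pH 7 with 20 uM heparin, 6 hr at 37 C. ThT 30 uM added, 1 hr ambient; Alexa 594 FP and total fluorescence read at 555/632 nm.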
Tau FP inhib – tau fibrillization inhibition (FP); P10636; K18 P301L tau heparin fibrillization, Alexa594 FP, 6 h; Potency, µM (series often up to 57.7 µM), most hits filed as inhibitors; 280,000 tested, 0.39% active; AID 1468; also: nearly all actives have a fitted effect of over 55% in size
Target sequence (P10636 561-689 P618L limits assumed): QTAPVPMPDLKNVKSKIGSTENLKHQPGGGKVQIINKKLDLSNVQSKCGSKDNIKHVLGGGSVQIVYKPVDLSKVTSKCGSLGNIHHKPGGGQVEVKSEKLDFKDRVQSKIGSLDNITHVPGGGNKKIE
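Steps: dispense K18 P301L tau (15 uM plus 0.24 uM Alexa 594 tracer, final) in pH 7 sodium acetate; add compound; add heparin (20 uM final); incubate 6 hr, 37 C; add ThT (30 uM final); after 1 hr ambient, read FP.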
Tau fibril ThT – tau fibrillization inhibition (ThT binding). P10636. recombinant tau K18 P301L (four-repeat tau fragment), heparin-induced fibrillization, ThT fluorescence. Potency, µM (series often up to 57.4 µM), hits mostly inhibitors. 270,000 tested, 2.1% active. AID 1460; also: nearly all actives have a fitted effect of over 55% in size
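K18 P301L tau (15 uM + 0.24 uM Alexa 594-tagged), heparin 20 uM, NaOAc pH 7, 6 h 37 C; ThT 30 uM, 1 h RT, ex 450/em 510 nm.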
KDM4E inh – JMJD2E (human) inhibition | AID 2147 | B2RXH2 | Potency, µM (doses to about 57.1 µM), actives largely listed as inhibitors | JMJD2E catalytic domain, FDH-coupled NADH fluorescence (FDH is formaldehyde dehydrogenase) | 230,000 tested, 1.6% active; active = well fitted inhibition curve with a large enough effect, not every such curve was filed as active; inconclusive = small, poorly fitted or top-dose-only effect, or another doubt; inactive = no such curve, though single readings can be large or run the other way; also: nearly all actives have a fitted effect of over 50% in size
GoLoco inh red – blocks human Gai1 binding to RGS12 GoLoco peptide, red readout. P63096. Gai1:RGS12 GoLoco peptide FP, rhodamine, 10 min. Potency, µM (top dose mostly 61.6 µM), actives largely listed as inhibitors. 230,000 tested, 0.44% active. AID 880; active = well fitted inhibition curve with a large enough effect, not every such curve was filed as active; inactive = no such curve, though single readings can be large or run the other way; also: nearly all actives have a fitted effect of over 30% in size
Target sequence (P63096 whole entry, looked up): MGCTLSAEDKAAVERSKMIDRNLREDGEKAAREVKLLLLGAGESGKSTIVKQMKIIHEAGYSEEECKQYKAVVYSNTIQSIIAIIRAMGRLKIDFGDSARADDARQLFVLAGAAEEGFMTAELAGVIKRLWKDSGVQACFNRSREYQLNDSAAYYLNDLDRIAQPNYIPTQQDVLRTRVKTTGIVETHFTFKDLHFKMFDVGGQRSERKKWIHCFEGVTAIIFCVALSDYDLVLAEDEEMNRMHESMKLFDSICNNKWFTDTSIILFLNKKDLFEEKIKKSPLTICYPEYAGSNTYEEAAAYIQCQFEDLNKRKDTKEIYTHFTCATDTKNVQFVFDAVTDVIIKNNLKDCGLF
Large screens that a line does not name were inactive; [ ] = dose if it differs, or a comment. Unless noted, calls follow the shape of the dose curve; as a rule, active = well fitted curve in the direction sought with a large enough effect; inconclusive = small, poorly fitted or top-dose-only effect, or another doubt; inactive = no such curve, though single readings can be large; an effect the other way counts as inactive or inconclusive.

COc1ccc(Cl)cc1NC(=O)Cc1coc2c(C)c(C)ccc12	Tau fluor cs inconclusive, Tau FP inhib inconclusive (no result: KDM4E inh, GoLoco inh red)
N#CCC(=O)Nc1ccc(C(=O)OCC(=O)Nc2ccccc2Sc2ccccc2)cc1	Tau fluor cs inconclusive, Tau FP inhib 28µM
CC1(OC(=O)CCc2ccccc2)C(=O)C=C2C=C(c3ccc(C#N)cc3)N(C3CCCC3)C=C2C1=O (centres undefined)	Tau fibril ThT inconclusive, KDM4E inh 20µM
CC1CCN(c2ccc(C(=O)Nc3ccc4c(c3)OCO4)cc2[N+](=O)[O-])CC1	Tau fluor cs inconclusive, Tau fibril ThT 4µM
Cc1ccc(C(=O)N/C(=C\c2ccc(-c3cccc([N+](=O)[O-])c3)o2)C(=O)NC(C)(C)C)cc1	none
Cc1ccc(NC(=O)CCNS(=O)(=O)c2ccc3c(c2)CCN3C(=O)C2CC2)c(Cl)c1	none (no result: KDM4E inh, GoLoco inh red)
CC(=O)c1ccc(-c2ccc(/C=C(/Sc3n[nH]c(C)n3)C(=O)O)o2)cc1	Tau fluor cs inconclusive, Tau fibril ThT 1µM
CC1=NN(c2nc(-c3ccc(C)cc3)cs2)C(=O)C1N=Nc1ccc2ccccc2c1 (centres undefined)	Tau fibril ThT 1.4µM
CCOC(=O)c1c(/N=C/c2cc(OC)cc([N+](=O)[O-])c2O)sc(C)c1C	Tau fluor cs inconclusive, Tau FP inhib inconclusive, Tau fibril ThT 8.9µM
O=S(=O)(Nc1ccc(Cl)cc1)c1cccc(S(=O)(=O)c2ccc(Cl)c(Cl)c2)c1	Tau fluor cs inconclusive, Tau FP inhib 11µM (no result: KDM4E inh, GoLoco inh red)
Cc1ccc(CC(=O)Nc2ccc3c(c2)N(C)C(=O)c2ccccc2S3)cc1	none (no result: KDM4E inh, GoLoco inh red)
CCS(=O)(=O)N1N=C(c2ccc(C)cc2)CC1c1cc2ccc(OC)cc2nc1Cl (centres undefined)	Tau fluor cs inconclusive, Tau FP inhib 40µM (no result: KDM4E inh, GoLoco inh red)
COc1cc2c(cc1OC)C(COc1ccc(F)cc1)N(C(=O)c1ccc(S(=O)(=O)N3CCCC3)cc1)CC2 (centres undefined)	none (no result: KDM4E inh, GoLoco inh red)
O=C(Oc1ccccc1)N1CCN(c2ccc(F)cc2)CC1	none
CCOc1ccc(CCNC(=O)c2cn(CC)c3ccc(S(=O)(=O)N4CCCCCC4)cc3c2=O)cc1OCC	none (no result: KDM4E inh, GoLoco inh red)
CCOc1ccc(CCNC(=O)Cn2ccc3cc(S(=O)(=O)N4CCCCC4)ccc32)cc1	none (no result: KDM4E inh, GoLoco inh red)
O=C1NN(c2ccc(Cl)cc2)C(=O)/C1=C\c1ccc(-c2cccc(C(=O)O)c2)o1	Tau fluor cs 10µM[quencher], Tau FP inhib inconclusive, Tau fibril ThT 7.9µM
CSc1nsc(/C=C/Nc2ccc(O)cc2C)c1C#N	Tau fluor cs inconclusive, Tau FP inhib 25µM, Tau fibril ThT 16µM, KDM4E inh 13µM
CC1=NN(c2nc(-c3ccccc3)cs2)C(=O)C1N=Nc1ccccc1 (centres undefined)	Tau fluor cs inconclusive, Tau fibril ThT 2.2µM
CCOc1ccc(NC(=S)N(CCc2c(C)[nH]c3ccccc23)Cc2ccco2)cc1	Tau fluor cs 13µM[quencher], Tau FP inhib inconclusive, Tau fibril ThT inconclusive
Nc1nn(-c2ccccc2)c(N)c1N=Nc1ccccc1	Tau fibril ThT 5µM
CCC(=O)N1CCc2cc(Br)cc(S(=O)(=O)CCC(=O)N3CCN(c4ccccc4F)CC3)c21	none (no result: KDM4E inh, GoLoco inh red)
CCc1cccc(NC(=O)Cn2c(=O)n(Cc3ccccc3)c(=O)c3c2c2cc(OC)ccc2n3C)c1	none (no result: KDM4E inh, GoLoco inh red)
COc1cc(N=c2ssnc2Cl)c(OC)cc1Cl	Tau FP inhib inconclusive, Tau fibril ThT 10µM, KDM4E inh 13µM
CCN(CC)CCNC(=O)c1ccc2c(c1NCCO)C(=O)c1ccccc1C2=O	Tau fluor cs inconclusive, Tau fibril ThT 16µM
CNC(=O)NC(=O)COC(=O)c1ccc(-n2c(C)ccc2C)cc1	KDM4E inh 13µM (no result: GoLoco inh red)
CC(=O)Nc1ccc(N2N=C(C)C(N=Nc3ccccc3)C2=O)cc1 (centres undefined)	Tau fibril ThT 4.5µM
CCN(CC)c1ccc(/C=N/N2CCN(c3ccccn3)CC2)cc1	Tau fluor cs inconclusive, Tau fibril ThT 1.3µM
O=C(N/N=C/c1cccnc1)c1cccc(S(=O)(=O)Nc2cccc(Cl)c2)c1	none
Cc1[nH]c2ccccc2c1/C=N\NC(=O)CNc1ccc2c(c1)OCO2	Tau fluor cs inconclusive, Tau fibril ThT 16µM
CCN(CC)c1ccc(C(=O)Nc2ccc3nc(N(CC)CC)cc(C)c3c2)cc1	Tau fluor cs 14µM[quencher], Tau fibril ThT 3.5µM (no result: KDM4E inh, GoLoco inh red)
CCOc1c(CC2C(=O)Nc3ccc(Br)cc32)cccc1OC (centres undefined)	none (no result: KDM4E inh, GoLoco inh red)
O=[N+]([O-])c1cc(-c2cnc3ccccc3n2)ccc1Cl	Tau fibril ThT inconclusive
CCN(CC)c1ccc(NC(=O)c2cccn2-c2nnc(N3CCCCC3)s2)c(C)c1	Tau fibril ThT inconclusive (no result: KDM4E inh, GoLoco inh red)
Cc1ccc(CNC(=O)c2ccc(Cn3c(SCc4ccc(F)cc4)nc4cccnc43)cc2)o1	none (no result: KDM4E inh, GoLoco inh red)
Cc1nc(NC(=O)c2ccccc2)sc1-c1csc(Nc2ccc(F)cc2)n1	Tau fluor cs 14µM[quencher], Tau FP inhib inconclusive, Tau fibril ThT 11µM
COc1cc(OC)c2c(-c3cccc(-c4ccc(O)cc4)c3)cc(=O)oc2c1	Tau fluor cs 22µM[quencher], Tau FP inhib inconclusive, Tau fibril ThT inconclusive (no result: KDM4E inh)
Nc1c(C(=O)Nc2nccs2)sc2nc(-c3cccs3)cc(C(F)(F)F)c12	KDM4E inh inconclusive
CCc1n[nH]c(=S)n1/N=C/c1cc(OC)cc([N+](=O)[O-])c1O	Tau fibril ThT 5µM
COc1cc(/C=N/n2c(=S)[nH]nc(C)c2=O)cc([N+](=O)[O-])c1O	none
CCc1ccccc1Nc1cc(C(=O)NC(C)c2ccccc2)c2ccccc2n1 (centres undefined)	Tau fluor cs inconclusive (no result: KDM4E inh, GoLoco inh red)
O=C(NCC(c1cccnc1)N1CCc2ccccc21)c1ccc(F)c(F)c1 (centres undefined)	none (no result: KDM4E inh, GoLoco inh red)
CCCCN(CCCNC(=O)c1cc(Nc2cccc(SC)c2)nc2ccccc12)Cc1ccccc1	Tau fluor cs 1.8µM[quencher], Tau FP inhib inconclusive, Tau fibril ThT inconclusive (no result: KDM4E inh, GoLoco inh red)
N#C/C(=C\c1coc2ccccc2c1=O)C(N)=S	KDM4E inh inconclusive
CSc1ccc(CCNc2ncnc3onc(C)c23)cc1	none (no result: KDM4E inh, GoLoco inh red)
N#C/C(=C/c1ccc(Br)o1)C(N)=S	Tau fluor cs 28µM[quencher], Tau fibril ThT 18µM, KDM4E inh inconclusive
C[N+]1(C2CCC3CCCC2C3O)CCCC1 (centres undefined)	GoLoco inh red 2.8µM
COc1ccc(/C=C/C(=O)c2ccc(OC)cc2OC)c(OC)c1	Tau fibril ThT inconclusive
CC1(OC(=O)CCc2ccccc2)C(=O)C=C2C=C(c3ccc(C#N)cc3)N(CC3CC3)C=C2C1=O (centres undefined)	Tau fibril ThT inconclusive, KDM4E inh inconclusive
COc1ccc(OC)c(C2=C/C(=C/c3ccccn3)C(=O)O2)c1	Tau fibril ThT inconclusive, KDM4E inh 25µM
COC(=O)[C@@H]1C2CC3c4[nH]c5cc(OC)ccc5c4CCN3CC2C[C@H](OC(=O)c2cc(OC)c(OC)c(OC)c2)C1OC (some centres undefined)	Tau fluor cs inconclusive, Tau fibril ThT inconclusive, KDM4E inh inconclusive
COc1ccc2[nH]c(-c3ccc(F)cc3F)cc(=O)c2c1	none (no result: KDM4E inh)
COc1ccc2[nH]c3c4c(ccc3c2c1)C(=O)C=CC4=O	Tau fluor cs 2µM[quencher], Tau FP inhib 11µM, Tau fibril ThT 3.5µM, KDM4E inh inconclusive, GoLoco inh red 22µM
COC(=O)Cc1[nH]nc2c1C(c1c[nH]c3ccccc13)C(C#N)=C(N)O2 (centres undefined)	Tau fluor cs inconclusive, Tau fibril ThT 25µM, KDM4E inh inconclusive
CCCCc1ccc(NS(=O)(=O)c2cc3c4c(c2)CC(=O)N4CCC3)cc1	Tau fibril ThT inconclusive (no result: KDM4E inh, GoLoco inh red)
O=C(NCCSc1c[nH]c2ccccc12)c1ccc(Cl)cc1	Tau fluor cs 20µM[quencher], Tau fibril ThT inconclusive (no result: KDM4E inh, GoLoco inh red)
C/C(=N\NC(=O)CN(c1ccccc1)S(C)(=O)=O)c1ccccc1O	KDM4E inh 18µM
CCc1ccc2[nH]c(=O)c(C(c3nnnn3CCOC)N3CCN(c4ccccc4F)CC3)cc2c1 (centres undefined)	Tau FP inhib inconclusive, Tau fibril ThT 18µM, KDM4E inh inconclusive
COC(=O)[C@H]1[C@H]2C[C@@H]3c4[nH]c5cc(OC)ccc5c4CCN3C[C@H]2C[C@@H](OC(=O)c2cc(OC)c(OC)c(OC)c2)[C@@H]1OC	Tau fluor cs 13µM[quencher], Tau fibril ThT inconclusive, KDM4E inh inconclusive
